Source: PubChem BioAssay AID1117264 (The Scripps Research Institute Molecular Screening Center, 2014)
The campaign covered roughly 89,000 compounds. About 440 (0.49%) were called active. Many of the other results were omitted from the sample, so actives are more common in it than they were. Unmarked numbers belong to inactive results.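 Rule for the calls: active = inhibition above the mean inhibition across all screened compounds plus 3 SD (cut at about 11% in these data); inactive = the rest.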

Biological target: RNA-editing ligase 1, mitochondrial (Trypanosoma brucei brucei) (UniProt P86926)
Sequence (P86926 whole entry, looked up): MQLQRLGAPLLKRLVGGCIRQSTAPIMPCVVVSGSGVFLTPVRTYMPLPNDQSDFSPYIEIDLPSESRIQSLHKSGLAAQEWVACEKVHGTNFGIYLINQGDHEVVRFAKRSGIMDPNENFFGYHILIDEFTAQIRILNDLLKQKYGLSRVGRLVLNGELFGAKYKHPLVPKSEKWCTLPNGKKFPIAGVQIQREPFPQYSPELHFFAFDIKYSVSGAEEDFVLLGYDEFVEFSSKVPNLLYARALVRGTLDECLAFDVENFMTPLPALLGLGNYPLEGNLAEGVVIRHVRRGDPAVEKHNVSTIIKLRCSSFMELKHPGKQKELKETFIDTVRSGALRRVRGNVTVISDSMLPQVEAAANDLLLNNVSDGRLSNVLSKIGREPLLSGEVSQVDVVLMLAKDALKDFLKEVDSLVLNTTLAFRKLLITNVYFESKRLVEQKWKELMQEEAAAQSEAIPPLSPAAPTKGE
Experiment: TbREL1 RNA ligase inhibitors, primary screen, biochemical, FRET fluorescence (AID 1117264);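 note: 0% = plate median of test wells and 100% = NSC42067 control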
Settings: TbREL1 RNA ligation, at 9.66 µM, stronger effect = higher value

Compound	inhibition
CC1CCCCN1Cc1cccnc1 (stereo not given)	13.3% (active)
COC(=O)C1=C(c2ccccc2OCc2ccccc2)C[C@@H]2CC[C@H]1N2C(=O)NCc1ccc(OC)cc1	-0.93%
Cc1cccc(NC(=O)N2CC3CC(C2)c2cccc(=O)n2C3)c1 (stereo not given)	3.86%
CN1CCN(C(=S)SCC(=O)Nc2ccc(Cl)cc2C(=O)c2ccccc2)CC1	2.78%
CSc1ccc(C(=O)C2CCCN(Cc3ccn[nH]3)C2)cc1 (stereo not given)	0.96%
COC(=O)C1=C(c2ccc(F)cc2OCc2ccccc2)C[C@@H]2CC[C@H]1N2C(=O)NCc1ccc(C(C)(C)C)cc1	-1.57%
CN1CCN(c2cc(N3CCNCC3)ccc2[N+](=O)[O-])CC1	13.9% (active)
O=c1[nH]c2ccccc2n1C1CCN(C(c2ccccc2)c2nnnn2Cc2ccccc2)CC1 (stereo not given)	23.1% (active)
CCOP(=O)(OCC)C(NC(=O)NC)C(N)=O (stereo not given)	2.84%
COc1ccc(-n2nnnc2C(c2cccc3ccccc23)N2CCC(n3c(=O)[nH]c4ccccc43)CC2)cc1 (stereo not given)	-2.29%
CCOC(=O)CNC(=O)N1Cc2cc(N3CCCCC3)ccc2-n2nncc2C1	2.4%
CCC(=NCCc1ccccc1)c1c(O)n(C2CCCCC2)c(=O)[nH]c1=O	-0.24%
COc1ccc(-c2nn(CCC#N)cc2C(=O)O)cc1	-2.19%
COc1cccc(-c2nc3ccc(N4CCN(C)CC4)cc3[nH]2)c1	5.54%
COc1cc(C(=O)N2Cc3ccc(Br)cc3-n3nncc3C2)cc(OC)c1OC	2.36%
